Data reported in PubChem BioAssay (NCATS).
Values joined by “and” are separate entries in the source; they are usually repeats but may differ in a detail not shown here. Equal entries are not always repeated. Results filed as inconclusive are left out. Active and inactive are the calls of the source. Unless noted, the call rests on the fitted dose curve.

Key:
[1] = Cell Viability - BJ (AID 421); settings: BJ fibroblast viability, qHTS;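 further: potency means the concentration at half of the fitted maximal effect; cells exposed to compound for 40 hours at 37 °C before readout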
Outline: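 Luminescent ATP signal (CellTiter-Glo, 20 min at room temperature) served as the read-out of viable BJ cells after 40 hours of compound treatment. Responses were scaled between DMSO and 100 uM tamoxifen, and AC50 values were obtained by Hill modeling.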

[2] = Cell Viability - MRC5 (AID 434); settings: MRC5 lung fibroblast viability, qHTS;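 further: potency means the concentration at half of the fitted maximal effect; potency reflects cytotoxicity seen as loss of intracellular ATP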
Outline: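 MRC5 normal human lung fibroblasts, 1500 cells/well, exposed to compound for 40 hr at 37 C. Cellular ATP was read by CellTiter-Glo luminescence; data normalized to DMSO and 100 uM tamoxifen, with AC50 from Hill fits.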

[3] = Cell Viability - N2a (AID 540; active means well fitted cell-killing curve with a large enough effect;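 further: plate controls were DMSO alone for no effect and tamoxifen control for full effect; nearly all actives have a fitted effect of over 45% in size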); settings: N2a mouse neuroblastoma cell viability; activity change, negative = cytotoxicity: at 92.2 µM (top of the series)
Outline: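 Mouse neuroblastoma N2a cells, 1500/well, exposed to compounds 40 h at 37 °C in complete medium. Viability measured as cellular ATP by CellTiter-Glo luminescence; AC50 from Hill fits of concentration-response.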

[4] = MultiTox-Fluor Cytotoxicity Assay - LYMP1-001 - Live Cells (AID 947; active means well fitted cell-killing curve with a large enough effect;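 further: 0% = DMSO only and full inhibition = tetraoctylammonium bromide control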); settings: LYMP1-001 lymphoblastoid cells, live-cell protease fluorescence viability; series mostly up to 92.2 µM
[5] = target: Estrogen receptor (Homo sapiens) (UniProt P03372); test: qHTS assay for small molecule antagonists of estrogen receptor alpha signaling (AID 588513; active means well fitted curve in the direction sought with a large enough effect in the signal ratio, with a control signal flat, not every such curve was filed as active; the % refers to the signal ratio; further: on the % scale 0 is the no-effect control and ±100 the full control effect); settings: ER-alpha-UAS-bla HEK293, beta-lactamase ratio, antagonist mode; series mostly up to 76.9 µM
Estrogen receptor (Homo sapiens), sequence (P03372 whole entry, looked up): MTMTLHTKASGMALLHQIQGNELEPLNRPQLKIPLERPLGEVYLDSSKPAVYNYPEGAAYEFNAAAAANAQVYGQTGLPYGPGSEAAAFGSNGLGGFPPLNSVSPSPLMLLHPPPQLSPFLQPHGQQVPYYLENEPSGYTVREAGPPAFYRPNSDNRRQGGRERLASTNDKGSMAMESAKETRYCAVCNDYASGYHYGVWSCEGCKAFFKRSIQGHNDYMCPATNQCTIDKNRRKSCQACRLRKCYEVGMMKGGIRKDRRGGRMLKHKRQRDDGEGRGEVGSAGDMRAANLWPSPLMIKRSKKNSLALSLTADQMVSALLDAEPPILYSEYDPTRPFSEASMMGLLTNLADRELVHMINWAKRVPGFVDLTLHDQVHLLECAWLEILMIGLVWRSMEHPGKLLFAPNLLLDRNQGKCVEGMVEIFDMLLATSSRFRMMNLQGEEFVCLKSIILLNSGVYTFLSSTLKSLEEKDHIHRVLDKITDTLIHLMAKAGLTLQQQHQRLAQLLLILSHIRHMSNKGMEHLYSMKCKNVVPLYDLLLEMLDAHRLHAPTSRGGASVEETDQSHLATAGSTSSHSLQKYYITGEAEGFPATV
Outline: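 ER-alpha-UAS-bla GripTite HEK 293 cells in 2% charcoal/dextran-treated FBS medium; compounds titrated (1:2, duplicate), then stimulated with 0.5 nM 17-beta-estradiol for 18 h at 37C. CCF4 beta-lactamase fluorescence; Hill-fit IC50 and efficacy.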

[6] = target: Glucocorticoid receptor (Homo sapiens) (UniProt P04150); test: qHTS assay for small molecule antagonists of glucocorticoid receptor signaling (AID 588533; active means well fitted inhibition curve with a large enough effect in the signal ratio, with a control signal flat, not every such curve was filed as active; the % refers to the signal ratio; further: on the % scale 0 is the no-effect control and ±100 the full control effect); settings: HeLa MMTV-bla, GRE beta-lactamase ratio, antagonist mode, 18 h; series mostly up to 76.8 µM
Glucocorticoid receptor (Homo sapiens), sequence (P04150 whole entry, looked up): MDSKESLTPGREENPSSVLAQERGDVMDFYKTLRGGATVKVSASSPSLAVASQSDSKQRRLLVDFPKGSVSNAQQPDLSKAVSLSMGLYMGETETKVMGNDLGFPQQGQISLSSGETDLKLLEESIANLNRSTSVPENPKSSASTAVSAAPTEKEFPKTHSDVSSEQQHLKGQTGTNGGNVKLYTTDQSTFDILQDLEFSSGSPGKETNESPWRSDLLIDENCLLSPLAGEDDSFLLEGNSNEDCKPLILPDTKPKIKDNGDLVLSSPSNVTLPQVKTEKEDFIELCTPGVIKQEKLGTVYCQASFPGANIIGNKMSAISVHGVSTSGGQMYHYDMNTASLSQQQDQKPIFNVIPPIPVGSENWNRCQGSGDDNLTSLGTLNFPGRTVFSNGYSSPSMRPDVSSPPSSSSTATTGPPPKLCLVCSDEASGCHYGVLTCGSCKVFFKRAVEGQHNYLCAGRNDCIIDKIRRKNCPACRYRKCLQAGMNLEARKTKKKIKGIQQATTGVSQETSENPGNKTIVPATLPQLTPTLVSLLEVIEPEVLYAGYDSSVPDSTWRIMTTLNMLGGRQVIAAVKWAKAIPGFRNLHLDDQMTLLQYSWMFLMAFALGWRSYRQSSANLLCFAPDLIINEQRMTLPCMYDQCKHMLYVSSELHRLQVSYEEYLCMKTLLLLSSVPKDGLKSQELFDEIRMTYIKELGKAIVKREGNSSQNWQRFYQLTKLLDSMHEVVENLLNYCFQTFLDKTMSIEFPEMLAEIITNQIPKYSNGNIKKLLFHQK
Outline: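 Antagonist-mode qHTS: compound titrations added to GRE-bla HeLa cells, then dexamethasone 2 nM final; 18 h, 37 C. CCF4 FRET fluorescence normalized to dexamethasone and DMSO; IC50 from Hill fit.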

[7] = qHTS assay for small molecule antagonists of peroxisome proliferator-activated receptor delta signaling (AID 588535; active means well fitted inhibition curve with a large enough effect in the signal ratio, with a control signal flat, not every such curve was filed as active; the % refers to the signal ratio;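 on max response: cells co-treated with a PPAR-delta agonist as stimulator during compound exposure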); settings: HEK293T PPARd-UAS-bla, beta-lactamase FRET ratio, 18 h; 460 nm channel
Outline: (§1)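 Antagonist-mode beta-lactamase reporter (GeneBLAzer PPAR-delta-UAS-bla) in HEK293T cells, 2% charcoal/dextran FBS, 4000 cells/well. Compound titrations, 18 h at 37 C; CCF4 ratio read, IC50 and efficacy from Hill fits.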

[8] = target: Peroxisome proliferator-activated receptor delta (Homo sapiens) (UniProt Q03181); test: as above; settings: HEK293T PPARd-UAS-bla, beta-lactamase FRET ratio, 18 h; series mostly up to 76.7 µM
Peroxisome proliferator-activated receptor delta (Homo sapiens), sequence (Q03181 whole entry, looked up): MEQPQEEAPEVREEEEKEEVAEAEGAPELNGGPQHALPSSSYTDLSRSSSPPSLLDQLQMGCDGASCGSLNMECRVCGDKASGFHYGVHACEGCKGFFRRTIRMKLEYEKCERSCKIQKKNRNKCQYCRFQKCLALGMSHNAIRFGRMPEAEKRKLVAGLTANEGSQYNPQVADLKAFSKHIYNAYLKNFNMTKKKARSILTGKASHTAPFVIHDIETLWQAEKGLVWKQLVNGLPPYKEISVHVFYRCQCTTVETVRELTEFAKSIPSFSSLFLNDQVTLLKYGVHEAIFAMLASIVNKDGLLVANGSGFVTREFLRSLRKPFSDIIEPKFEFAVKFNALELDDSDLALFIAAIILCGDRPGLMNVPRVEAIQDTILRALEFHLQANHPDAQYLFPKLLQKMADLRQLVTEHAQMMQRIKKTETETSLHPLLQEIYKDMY
Outline: as §1

[9] = target: Peroxisome proliferator-activated receptor gamma (Homo sapiens) (UniProt P37231); test: qHTS assay for small molecule agonists of peroxisome proliferator-activated receptor gamma signaling (AID 588536; active means well fitted curve in the direction sought with a large enough effect in the signal ratio, with a control signal flat, not every such curve was filed as active; the % refers to the signal ratio;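 further: 0% = DMSO basal wells and 100% = rosiglitazone at 2 µM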); settings: HEK293 PPARg-UAS-bla, beta-lactamase ratio, 16 h, percent of rosiglitazone response, DMSO as zero; series mostly up to 76.7 µM
Peroxisome proliferator-activated receptor gamma (Homo sapiens), sequence (P37231 whole entry, looked up): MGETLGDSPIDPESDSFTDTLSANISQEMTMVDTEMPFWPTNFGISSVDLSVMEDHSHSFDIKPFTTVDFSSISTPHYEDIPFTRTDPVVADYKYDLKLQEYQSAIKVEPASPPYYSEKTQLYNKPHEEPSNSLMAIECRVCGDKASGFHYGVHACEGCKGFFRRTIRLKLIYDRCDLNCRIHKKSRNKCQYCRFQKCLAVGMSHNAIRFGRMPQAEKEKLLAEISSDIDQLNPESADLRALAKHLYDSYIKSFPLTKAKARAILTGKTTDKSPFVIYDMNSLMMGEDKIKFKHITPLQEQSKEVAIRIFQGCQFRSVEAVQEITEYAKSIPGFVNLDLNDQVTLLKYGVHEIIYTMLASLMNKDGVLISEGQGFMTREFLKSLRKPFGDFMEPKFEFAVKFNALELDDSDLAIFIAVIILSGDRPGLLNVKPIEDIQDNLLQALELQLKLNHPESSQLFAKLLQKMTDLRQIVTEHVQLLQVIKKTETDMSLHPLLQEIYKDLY
Outline: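 PPAR-gamma-UAS-bla HEK293 cells in medium with 1% charcoal/dextran-treated FBS were exposed to compounds for 16 h at 37 C. Beta-lactamase activity was read with CCF4 substrate (405 nm excitation, 460/530 nm emission).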

[10] = target: Peroxisome proliferator-activated receptor gamma (Homo sapiens) (UniProt P37231); test: qHTS assay for small molecule antagonists of peroxisome proliferator-activated receptor gamma signaling (AID 588537; active means well fitted inhibition curve with a large enough effect in the signal ratio, with a control signal flat, not every such curve was filed as active; the % refers to the signal ratio;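 further: reporter cells co-stimulated with 50 nM rosiglitazone agonist during compound treatment; % of control where 0% means no effect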); settings: HEK293 PPARg-UAS-bla, beta-lactamase ratio, antagonist mode; series mostly up to 76.8 µM
Outline: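 PPARγ-UAS-bla HEK293 cells (3000/well) in 1% charcoal/dextran-stripped FBS are treated with compound, then stimulated with 50 nM rosiglitazone for 16 h at 37 °C. Read-out is CCF4 β-lactamase fluorescence after 2 h at RT. IC50 comes from Hill fits normalised to rosiglitazone and DMSO.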

[11] = target: Thyroid hormone receptor beta (Homo sapiens) (UniProt P10828); test: qHTS assay for small molecule antagonists of thyroid hormone receptor beta signaling (AID 588547; active means well fitted inhibition curve with a large enough effect in the signal ratio, with a control signal flat, not every such curve was filed as active; the % refers to the signal ratio;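 further: cells stimulated with 0.4 nM T3 agonist during compound exposure; on the % scale 0 is the no-effect control and ±100 the full control effect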); settings: TR-UAS-bla HEK293, beta-lactamase ratio, antagonist mode, 18 h
Thyroid hormone receptor beta (Homo sapiens), sequence (P10828 whole entry, looked up): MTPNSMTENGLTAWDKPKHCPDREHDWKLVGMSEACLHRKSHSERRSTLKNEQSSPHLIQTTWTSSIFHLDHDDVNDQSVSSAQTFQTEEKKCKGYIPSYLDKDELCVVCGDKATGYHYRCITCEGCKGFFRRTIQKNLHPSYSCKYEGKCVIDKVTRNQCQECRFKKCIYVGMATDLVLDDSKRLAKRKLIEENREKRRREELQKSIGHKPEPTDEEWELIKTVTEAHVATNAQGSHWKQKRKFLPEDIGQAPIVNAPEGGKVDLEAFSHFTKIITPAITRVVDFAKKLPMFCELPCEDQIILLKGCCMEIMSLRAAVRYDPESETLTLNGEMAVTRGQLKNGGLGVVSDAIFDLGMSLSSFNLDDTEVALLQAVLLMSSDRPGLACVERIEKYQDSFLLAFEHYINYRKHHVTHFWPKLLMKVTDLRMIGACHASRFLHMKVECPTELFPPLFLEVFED
Outline: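 TR-UAS-bla GripTite HEK293 cells in 2% charcoal/dextran FBS medium; compounds 0.59 nM to 92 uM with T3 at 0.4nM final, 18 h at 37 C. Beta-lactamase read by CCF4 fluorescence (460/530 nm); Hill fits gave IC50 and efficacy.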

[12] = qHTS assay for small molecule disruptors of the mitochondrial membrane potential - 1 hr assay (AID 651754); settings: series mostly up to 92.2 µM; further: nearly all actives have a fitted effect of over 35% in size; further: potency means the concentration at half of the fitted maximal effect
Outline: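 HepG2 cells, attached overnight, were exposed to compound for 1 hr at 37C, then stained 30 min with a potentiometric dye. Ratio of red aggregate (590nm) to green monomer (535nm) fluorescence reports membrane potential; collapse shifts signal toward green.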

[13] = target: Bile acid receptor (Homo sapiens) (UniProt Q96RI1); test: qHTS assay for small molecule agonists of farnesoid X receptor signaling (AID 588527); settings: HEK293T FXR-UAS-bla, beta-lactamase ratio, 16 h; stronger effect = higher value;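 further: 0% = vehicle basal and 100% = reference agonist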
Bile acid receptor (Homo sapiens), sequence (Q96RI1 whole entry, looked up): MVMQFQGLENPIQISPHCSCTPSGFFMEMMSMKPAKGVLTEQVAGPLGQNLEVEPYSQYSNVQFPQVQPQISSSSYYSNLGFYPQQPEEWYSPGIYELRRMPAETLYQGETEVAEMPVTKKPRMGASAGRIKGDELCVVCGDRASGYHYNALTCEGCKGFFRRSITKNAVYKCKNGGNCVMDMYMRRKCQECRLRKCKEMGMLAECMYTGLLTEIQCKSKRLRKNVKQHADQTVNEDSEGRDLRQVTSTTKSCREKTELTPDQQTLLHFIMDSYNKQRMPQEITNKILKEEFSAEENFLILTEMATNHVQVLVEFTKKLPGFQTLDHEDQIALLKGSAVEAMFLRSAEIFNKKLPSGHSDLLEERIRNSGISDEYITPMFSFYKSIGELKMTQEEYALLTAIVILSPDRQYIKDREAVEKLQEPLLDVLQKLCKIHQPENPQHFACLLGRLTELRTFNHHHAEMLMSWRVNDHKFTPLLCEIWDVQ
Outline: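 FXR-UAS-bla HEK293T, 10% dialyzed FBS; cpds up to 92 uM titration, 16 h 37 C; CCF4 dye 2 h RT; fluorescence. Normalized to chenodeoxycholic acid 100 uM (100%) and DMSO (0%); Hill fit gives EC50, efficacy.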

[14] = target: Glucocorticoid receptor (Homo sapiens) (UniProt P04150); test: qHTS assay for small molecule agonists of glucocorticoid receptor signaling (AID 588532; active means well fitted curve in the direction sought with a large enough effect in the signal ratio, with a control signal flat; the % refers to the signal ratio;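 further: 100% = dexamethasone at 0.1 µM and 0% = DMSO only wells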); settings: HeLa MMTV-bla, beta-lactamase ratio, agonist, 18 h; stronger effect = higher value; percent of dexamethasone control, DMSO zero
Outline: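 MMTV-bla HeLa beta-lactamase reporter cells in 1% charcoal/dextran FBS medium, compounds up to 92 uM for 18 h at 37 C, CCF4 readout; normalized to 0.1 uM dexamethasone (100%), EC50 and efficacy from Hill fits.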

[15] = target: Peroxisome proliferator-activated receptor delta (Homo sapiens) (UniProt Q03181); test: qHTS assay for small molecule agonists of peroxisome proliferator-activated receptor delta signaling (AID 588534); settings: HEK293T PPARdelta-UAS-bla, beta-lactamase ratio, 18 h; series mostly up to 76.7 µM;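 further: 0% = DMSO basal wells and 100% = positive control agonist at 10 µM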
Outline: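 Cells carrying a PPAR-delta beta-lactamase reporter were treated with compounds for 18 h at 37 °C in agonist mode. CCF4 fluorescence was read after 2 h; EC50 and efficacy from Hill fits.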

[16] = target: Vitamin D3 receptor (Homo sapiens) (UniProt P11473); test: qHTS assay for small molecule antagonists of vitamin D receptor signaling (AID 588541); settings: HEK293T VDR-UAS-bla, beta-lactamase ratio, antagonist mode; series mostly up to 76.7 µM;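 further: receptor activated by calcitriol during compound treatment; on the % scale 0 is the no-effect control and ±100 the full control effect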
Vitamin D3 receptor (Homo sapiens), sequence (P11473 whole entry, looked up): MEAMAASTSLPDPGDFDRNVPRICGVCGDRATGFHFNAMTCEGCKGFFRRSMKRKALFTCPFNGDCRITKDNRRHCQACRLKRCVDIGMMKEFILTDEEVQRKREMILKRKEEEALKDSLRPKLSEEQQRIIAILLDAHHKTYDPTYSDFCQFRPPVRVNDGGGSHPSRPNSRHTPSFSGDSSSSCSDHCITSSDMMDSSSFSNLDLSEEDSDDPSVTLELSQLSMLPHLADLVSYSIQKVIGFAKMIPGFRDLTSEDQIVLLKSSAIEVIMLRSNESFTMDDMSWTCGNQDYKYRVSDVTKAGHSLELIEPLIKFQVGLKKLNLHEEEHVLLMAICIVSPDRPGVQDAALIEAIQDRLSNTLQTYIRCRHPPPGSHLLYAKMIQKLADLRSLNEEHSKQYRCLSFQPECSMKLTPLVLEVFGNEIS
Outline: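 VDR-UAS-bla HEK293T cells in 2% charcoal-stripped FBS were stimulated with 1-alpha,25-dihydroxyvitamin D3 (3 nM final) plus compound for 16 h at 37 C. The beta-lactamase CCF4 readout was normalized to 50 nM agonist and DMSO, and Hill fits gave IC50.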

[17] = target: Thyroid hormone receptor beta (Homo sapiens) (UniProt P10828); test: qHTS assay for small molecule agonists of thyroid hormone receptor beta signaling (AID 588545); settings: TR-UAS-bla GripTite HEK 293, beta-lactamase ratio, agonist mode, 18 h; series mostly up to 76.7 µM;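 further: 0% = DMSO only and 100% = 10 nM T3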
Outline: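 TR-UAS-bla-GripTite HEK 293 cells in medium with 2% charcoal/dextran FBS, 0.1 mM NEAA and 1 mM sodium pyruvate were treated with titrated compounds for 18 hrs at 37 C. Beta-lactamase reporter was read with CCF4 dye (ex 405, em 460/530 nm); EC50 from Hill fits.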

[18] = qHTS assay for small molecule agonists of the antioxidant response element (ARE) signaling pathway (AID 651741; active means well fitted activation curve with a large enough effect in the signal ratio; the % refers to the signal ratio; further: potency means the concentration at half of the fitted maximal effect; on activation: % of control where 0% means no effect); settings: HepG2 ARE-bla reporter, beta-lactamase FRET ratio, 16 h; series mostly up to 96 µM
Outline: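 CellSensor ARE-bla HepG2 cells (2,000/well) carrying ARE-driven beta-lactamase, exposed 16 h at 37 C. LiveBLAzer B/G FRET substrate added for 2 h at room temperature; fluorescence intensity read.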

[19] = qHTS assay for small molecule activators of the p53 signaling pathway (AID 651743; active means well fitted activation curve with a large enough effect in the signal ratio, not every such curve was filed as active; the % refers to the signal ratio; further: % of control where 0% means no effect); settings: HCT-116 p53RE-bla, beta-lactamase FRET ratio, 16 h; activation: stronger effect = higher value
Outline: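 p53RE-bla HCT-116 cells carrying a beta-lactamase reporter under p53 response elements were exposed to compounds for 16 hours at 37 C. Reporter activity read as fluorescence after 2 hours at room temperature with LiveBLAzer B/G FRET substrate.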

[20] = Cell Viability - HepG2 (AID 433); settings: qHTS;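 further: potency means the concentration at half of the fitted maximal effect; potency for ATP loss meaning cytotoxicity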
Outline: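 HepG2 cells, 1500 per well, treated 40 hr at 37 °C in complete medium; viability from intracellular ATP by CellTiter-Glo luminescence. Normalized to DMSO and 100 uM tamoxifen; AC50 from Hill fit of qHTS concentration-response.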

ClC(Br)Br
2.53%: max response [7]
inactive: Potency [1] > 92 µM | Potency [2] > 92 µM | Potency [3] | outcome [4] | Potency [5] | outcome [6] | outcome [8] | outcome [9] | Potency [10] | activity change % (negative = inhibition) [11] 16% | Potency [12]

c1ccc(NNc2ccccc2)cc1
inactive: Potency [1] > 92 µM | Potency [2] > 92 µM | Potency [3] | activation [13] 1.06% and 0.0431% | activation [14] 1.14% and -8.47% | outcome [15] | outcome [16] | Potency [17] | activity change % (negative = inhibition) [11] 8.59% | Potency [18] | activation [19] -0.259% and 0.698% | Potency [12]
13.2% and 5.7%: max response [7]

O=C(O)CCl
active: Potency [18] 42.2 µM
inactive: Potency [1] > 92 µM | Potency [2] > 92 µM | outcome [4] | activation [14] 1.7% | outcome [9] | Potency [10] | outcome [16] | Potency [17] | activity change % (negative = inhibition) [11] -0.364% | Potency [12]

Cc1ccc2c(c1N)C(=O)c1ccccc1C2=O
inactive: Potency [1] > 92 µM | Potency [2] > 92 µM | outcome [4] | Potency [5] | activation [13] -0.569% and 1.06% | activation [14] -11.3% and -4.68% | outcome [15] | outcome [9] | Potency [10] | activation [19] 7.91% and 8.94%
active: Potency [18] 21.1 µM and 17.2 µM | Potency [12] 2.66 µM

O=NN1CCCCC1
inactive: Potency [1] > 92 µM | Potency [20] > 92 µM | Potency [3] | activation [14] 0.249% | outcome [6] | outcome [15] | outcome [8] | outcome [9] | outcome [16] | activity change % (negative = inhibition) [11] 8.23% | Potency [18] | activation [19] -2.94% | Potency [12]
-27.9%: max response [7]

C/C=C/C=O
inactive: Potency [1] > 92 µM | Potency [2] > 92 µM | Potency [3] | outcome [4] | activation [14] 3.01% | Potency [10] | outcome [16] | Potency [17] | activity change % (negative = inhibition) [11] -1.85%

CC(C)Br
inactive: Potency [1] > 92 µM | Potency [20] > 92 µM | Potency [3] | outcome [4] | Potency [5] | activation [13] -0.0522% | outcome [6] | outcome [9] | Potency [10] | Potency [17] | Potency [18] | activation [19] -2.41% | Potency [12]

CC(C)(OOC(C)(C)c1ccccc1)c1ccccc1
42.8% and 13.3%: max response [7]
inactive: Potency [1] > 92 µM | Potency [20] > 92 µM | Potency [2] > 92 µM | activation [13] 3.57% and 3.43% | activation [14] -3.95% and 1.36% | outcome [6] | outcome [8] | outcome [9] | outcome [16] | Potency [17] | activity change % (negative = inhibition) [11] 6.91% | Potency [18] | activation [19] -3.14% and -2.07% | Potency [12]
